# Source: PubChem BioAssay (EPA / NIEHS)
# Inconclusive results are not listed. Some compounds were tested as several samples or in several runs, with calls that do not always agree. Active and inactive are the calls of the source. The calls were made as follows, unless noted: active = hit-call score of the fitted dose curve at least 0.9, where 1 is the maximum; inactive = score below 0.9.
# Tests used:
# SERPINA7 (gene 6906) = experiment: CCTE_GLTED_hTBG: CCTE's human Thyroxine-binding Globulin (TBG) Inhibition Assay, Great Lakes Toxicology and Ecology Division (GLTED) Lab (AID 2284343; active = hit-call score of the fitted dose curve at least 0.9, where 1 is the maximum;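 also: active chemicals lower fluorescence versus DMSO baseline by displacing probe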)
# In short: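 Fluorescence (ex 380/em 475) reports ANSA displaced from human TBG after a 2 h incubation with test chemical, without cells. Loss of signal indicates displacement, with DMSO serving as baseline.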
# [1] = CCTE_Mundy_HCI_iCellGluta_NOG_NeuronCount: CCTE's Neurite Outgrowth Assay in iCellGluta cells for Neuron Count, Mundy Lab (AID 2284340; active = hit-call score of the fitted dose curve at least 0.9, where 1 is the maximum;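 also: cells fixed about 48 h after compound addition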)
# In short: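 Neuron count read by automated high-content imaging of Hoechst 33342 and betaIII-tubulin/Alexa Fluor-488 labelling in human iPSC glutamatergic neurons. Activity fitted relative to DMSO.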
# [2] = CCTE_Mundy_HCI_iCellGluta_NOG_NeuriteCount: CCTE's Neurite Outgrowth Assay in iCellGluta cells for Neurite Count, Mundy Lab (AID 2284342; active = hit-call score of the fitted dose curve at least 0.9, where 1 is the maximum;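 also: chemical exposure about 48 hours starting 2 hours after plating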)
# [3] = Tanguay_ZF_120hpf_MO24: Oregon State University Tanguay Lab 24 Hour Post-fertilization zebrafish Assay for Mortality (AID 2284389)
# In short: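 Embryo death at 24 hpf was recorded as present or absent in Tropical 5D zebrafish, dechorionated at 4 hpf and dosed statically from 6 hpf (28C, 0.64% DMSO); 5 uM trimethyltin chloride served as positive control.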
# [4] = Tanguay_ZF_120hpf_DP24: Oregon State University Tanguay Lab 24 Hour Post-fertilization zebrafish Assay for Delayed Development (AID 2284390)
# In short: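 Scored at 24 hpf as a binary present/absent call of delayed development by brightfield, with dead embryos not assessed. Embryos (5D wild type, chorion removed with pronase at 4 hpf) dosed statically from 6 hpf at 28 C in 0.64% DMSO.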
# [5] = Tanguay_ZF_120hpf_CRAN: Oregon State University Tanguay Lab 120 Hour Post-fertilization zebrafish Assay for Craniofacial Malformation (AID 2284397)
# Protocol: Tanguay_ZF_120hpf is a whole embryo, multiplexed endpoint assay using zebrafish larvae exposed for 120 hours post fertilization on a 96-well plate.Tanguay_ZF_120hpf_CRAN is one of one assay component(s) measured or calculated from the Tanguay_ZF_120hpf assay. It is designed to make measurements of zebrafish development as detected with brightfield microscopy of developing zebrafish embryos.Data from the assay component Tanguay_ZF_120hpf_CRAN was analyzed into 1 assay endpoints. This assay endpoint, Tanguay_ZF_120hpf_CRAN, was analyzed in the positive analysis fitting direction relative to DMSO as the negative control and baseline of activity. Using a type of morphology reporter, gain-of-signal activity can be used to understand changes in developmentals as they relate to the whole embryo. To generalize the intended target to other relatable targets, this assay endpoint is annotated to the zebrafish development intended target family, where the subfamily is craniofacial morphogenesis.
# Zebrafish husbandry: Tropical 5D wild-type adult zebrafish were housed in at an approximate density of 1000 per 100 gallon tank at the Sinnhuber Aquatic Research Laboratory, Oregon State University, Corvallis, OR. Each tank was kept at standard laboratory conditions of 28C on a 14-h light/10-h dark photoperiod in fish water consisting of reverse osmosis water supplemented with a commercially available salt (Instant Ocean). Spawning funnels were placed into the tanks the night prior, and embryos were collected and staged. To increase bioavailability, the chorion was enzymatically removed using pronase (63.6mg/ml, >/= 3.5U/mg, Sigma-Aldrich: P5147) at 4 hours post fertilization (hpf) using a custom automated dechorionator.Chemical exposures: Six hpf dechorionated embryos were placed 1 embryo per well in a 96-well plate prefilled with 90 ul of EM using automated embryo placement systems (AEPS). Ten microliters of each row of dilution plate 2 was added to 2 exposure plates. The final DMSO concentration used was 0.64% (vol/vol). Thirty-two embryos were also exposed to 5uM trimethyltin chloride (positive control). Plates were sealed to prevent evaporation and foil covered to reduce light exposure and kept in a 28C incubator. Embryos were statically exposed until 120 hpf. At 24 hpf, embryos were assessed for photomotor response using a custom photomotor response analysis tool (PRAT) and for developmental toxicity endpoints (MO24: mortality at 24 hpf, DP: developmental progression, SM: spontaneous movement, and NC: notochord distortion). At 120 hpf, locomotor activity was measured using Viewpoint Zebralab and assessed for 13 endpoints. Zebrafish acquisition and analysis program (ZAAP), a custom program designed to inventory, acquire, and manage zebrafish data, was used to collect developmental endpoints as either present or absent (i.e., binary responses were recorded). If mortality occurred for an embryo (at either 24 or 120 hpf), the non-mortality endpoints were not measured.
# [6] = Tanguay_ZF_120hpf_AXIS: Oregon State University Tanguay Lab 120 Hour Post-fertilization zebrafish Assay for Axial Malformation (AID 2284398)
# In short: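 Scoring was binary (present or absent) for body-axis defects, judged by brightfield imaging at 120 hpf in surviving larvae. Exposure was static at 28C from 6 hpf in chorion-free 5D wild-type embryos, with 0.64% DMSO vehicle.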
# [7] = test system: SRY-box transcription factor 17 (SOX17) Protein Expression, Deisenroth Lab, SOX17 (gene 64321); experiment: CCTE_Deisenroth_DEVTOX-GLR_legacy_Sox17: (Legacy) CCTE's DevTox GLR-Endo Assay Evaluation of SRY-box transcription factor 17 (SOX17) Protein Expression, Deisenroth Lab (AID 2284341); conditions: actives raise or lower the signal
# In short: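 RUES2-GLR human pluripotent cells, seeded 24 h, then differentiated 48 h in defined media with two chemical exposures 24 h apart (1 nM - 200 uM, 10 points). Sox17+ fraction from high-content fluorescence imaging; bidirectional fit versus 0.2% DMSO.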
# [8] = test system: SRY-box transcription factor 2 (SOX2) Protein Expression, Deisenroth Lab, SOX2 (gene 6657); experiment: CCTE_Deisenroth_DEVTOX-GLR_legacy_Sox2: (Legacy) CCTE's DevTox GLR-Endo Assay Evaluation of SRY-box transcription factor 2 (SOX2) Protein Expression, Deisenroth Lab (AID 2284346)
# In short: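 Read-out: fraction of Sox2+ cells by high-content fluorescence imaging of fixed RUES2-GLR cells after 48 h differentiation with two 24 h-spaced exposures. Positivity cutoff 5x BMAD above endoderm control median; 0.2% DMSO median subtracted.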
structure (smiles),measurement,setting,value
CC(C)(c1ccccc1)c1ccc(O)cc1,AC50,SERPINA7 (gene 6906),3.54 µM (active)
O=S(=O)(O)C(F)(F)C(F)(F)C(F)(F)C(F)(F)C(F)(F)C(F)(F)F,outcome,[1],inactive
same,outcome,[2],inactive
same,outcome,[3],inactive
same,outcome,[4],inactive
same,AC50,[5],85.1 µM (active)
same,outcome,[5],inactive
same,AC50,[6],84.8 µM (active)
same,outcome,[6],inactive
CCC(C)c1cc([N+](=O)[O-])cc([N+](=O)[O-])c1O (stereo not drawn),AC50,SERPINA7 (gene 6906),19.3 µM (active)
CCOP(=S)(OCC)SCSC(C)(C)C,outcome,[1],inactive
same,outcome,[2],inactive
CC1=C2C[C@H]3[C@@H](CC=C4C[C@@H](O)CC[C@@]43C)[C@@H]2CC[C@]12O[C@@H]1C[C@H](C)CN[C@H]1[C@H]2C,outcome,[7],inactive
same,outcome,[8],inactive
O=S(=O)(O)C(F)(F)C(F)(F)C(F)(F)C(F)(F)F,outcome,[1],inactive
same,outcome,[2],inactive
same,outcome,SERPINA7 (gene 6906),inactive
same,outcome,[3],inactive
same,outcome,[4],inactive
same,outcome,[5],inactive
same,outcome,[6],inactive
CC(c1ccc(O)cc1)(c1ccc(O)cc1)c1ccc(O)cc1,AC50,SERPINA7 (gene 6906),11.5 µM (active)
O=C(O)C(F)(F)C(F)(F)C(F)(F)C(F)(F)C(F)(F)F,outcome,[3],inactive
same,outcome,[4],inactive
same,outcome,[5],inactive
same,outcome,[6],inactive
CC(C)(O)C(=O)Nc1ccc([N+](=O)[O-])c(C(F)(F)F)c1,AC50,SERPINA7 (gene 6906),35.6 µM (active)
CO/C=C(/C(=O)OC)c1ccccc1COc1cccc(C(F)(F)F)n1,AC50,[1],35.8 µM (active)
same,AC50,[2],20 µM (active)
C=CC(N)=O,outcome,[7],inactive
same,outcome,[8],inactive
NS(=O)(=O)C(F)(F)C(F)(F)C(F)(F)C(F)(F)C(F)(F)C(F)(F)C(F)(F)C(F)(F)F,outcome,[1],inactive
same,outcome,[2],inactive
same,outcome,[3],inactive
same,AC50,[4],16.4 µM (active)
same,AC50,[5],3.27 µM (active)
same,outcome,[6],inactive
ClC1=C(Cl)[C@]2(Cl)[C@@H]3[C@@H]4C[C@@H]([C@H]5O[C@@H]45)[C@@H]3[C@@]1(Cl)C2(Cl)Cl,AC50,SERPINA7 (gene 6906),1.56 µM (active)
